According to PubChem BioAssay AID1434 (Sanford-Burnham Center for Chemical Genomics, 2008):
About 1,600 (0.73%) of roughly 220,000 compounds were called active. The sample holds actives, similar compounds and a random draw of the others, so the mix is not that of the screen.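 How the source made its calls: active means mean inhibition across duplicate retests at 20 µM reaching about 50% (limit read from the data); inactive means the rest, inconclusive results apart.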

Molecular target: Runt-related transcription factor 1 (Homo sapiens) + Core-binding factor subunit beta (Homo sapiens) (UniProt Q01196+Q13951)
Sequence (Q01196 whole entry, looked up, the tested form may be a part): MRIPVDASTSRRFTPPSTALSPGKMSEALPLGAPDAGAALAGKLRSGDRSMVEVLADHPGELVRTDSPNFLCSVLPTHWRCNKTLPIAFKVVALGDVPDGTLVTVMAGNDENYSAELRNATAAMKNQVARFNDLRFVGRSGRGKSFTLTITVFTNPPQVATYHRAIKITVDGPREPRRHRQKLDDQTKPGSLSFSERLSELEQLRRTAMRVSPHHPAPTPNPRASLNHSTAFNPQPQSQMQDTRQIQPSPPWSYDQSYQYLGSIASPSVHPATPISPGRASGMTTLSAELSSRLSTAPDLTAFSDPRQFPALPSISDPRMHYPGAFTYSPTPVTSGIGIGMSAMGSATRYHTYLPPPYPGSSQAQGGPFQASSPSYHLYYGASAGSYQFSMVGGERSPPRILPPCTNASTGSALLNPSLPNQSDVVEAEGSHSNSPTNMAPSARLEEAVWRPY
Sequence (Q13951 whole entry, looked up, the tested form may be a part): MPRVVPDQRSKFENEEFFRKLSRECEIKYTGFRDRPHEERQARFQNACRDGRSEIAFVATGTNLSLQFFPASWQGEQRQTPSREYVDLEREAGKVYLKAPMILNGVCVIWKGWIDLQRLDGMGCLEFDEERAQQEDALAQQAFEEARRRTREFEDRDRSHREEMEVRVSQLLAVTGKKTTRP
Assay: disruptors of Runt domain/CBFb-SMMHC interaction – biochemical, FRET, Cerulean-Runt, Venus-CBFb-SMMHC, uHTS, primary screen (AID 1434);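 further: 0% = DMSO wells and 100% = wells with excess untagged CBFb-SMMHC; inhibitors lower the FRET ratio by blocking Runt binding to CBFb-SMMHC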
Settings: Cerulean-Runt/Venus-CBFb-SMMHC FRET ratio 530/480, 1 h, at 20 µM, stronger effect = higher value

Row | SMILES | inhibition | inhibition (retest duplicate average) [%]
1 | CCOC(=O)c1c(N)n(Cc2ccccc2)c2nc3ccccc3nc12 | 97.2% (active) | 128
2 | CCOc1cccc(=NC2CCCCC2)c2c(C)[nH]c(C)c12 | -11% (inactive) | 
3 | C/C=C/CC1(CC)C(=O)NC(=S)NC1=O | -3.2% (inactive) | 
4 | COc1cc(OC)cc(C2(C#N)CCN(C)CC2)c1 | -1.4% (inactive) | 
5 | COc1cc(Cn2c(N)c(C(=O)NCc3ccco3)c3nc4ccccc4nc32)cc(OC)c1OC | 34.2% (inactive) | 
6 | CC/C(=N\NC(=O)c1ccccc1O)c1c(O)n(Cc2ccccc2)c(=O)[nH]c1=O | -0.6% (inactive) | 
7 | CCOC(=O)C1(CCc2ccccc2)CCN(Cc2ccco2)CC1 | -5.4% (inactive) | 
8 | CCOC(=O)c1c(N)n(CCN2CCOCC2)c2nc3ccccc3nc12 | 69.9% (active) | 73.1
9 | CC1(C)C(c2ccccc2)=NC(c2cccnc2)=[N+]1[O-] | -6.5% (inactive) | 
10 | O=C(OCCN1CCOCC1)C1(c2ccccc2)CCCC1 | -5.6% (inactive) | 
